Experimental data as given in PubChem BioAssay AID1159580 (chemical genetic matrix, 2015).
Out of some 5,500 compounds screened, about 2,000 (36%) were called active. Not shown: some 18% with an inconclusive outcome. No stated cut-off is given here; in the data, active means normalized growth mostly below about 0.91 (no sharp cut-off); inconclusive means no clear call, values can overlap the other calls; inactive means mostly above about 0.92. This is one part of the list.

Experiment: chemical genetic growth profiling, strain panel (AID 1159580);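 further: tested at 20 µM; growth read once vehicle control cultures reached saturation at 30 °C; 1 = growth at the plate median or of vehicle wells; lower values mean less growth of the strain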
Details: S. cerevisiae deletion strains, growth OD

Measured: normalized growth

COc1cc(S(C)=O)ccc1-c1nc2ncccc2[nH]1 (stereo not drawn)
inactive: locus YAL013W, strain DEP1, active compounds read low 1.01 | locus YAL021C, strain ccr4, active compounds read low 0.936 | locus YAL026C, strain drs2, active compounds read low 0.994 | locus YAL030W, strain snc1, active compounds read low 0.976 | locus YBL061C, strain skt5, active compounds read low 0.984 | locus YBR009C, strain hhf1, active compounds read low 0.956 | locus YBR021W, strain FUR4, active compounds read low 0.994 | locus YBR023C, strain chs3, active compounds read low 0.98 | locus YBR171W, strain sec66, active compounds read low 0.977 | locus YBR229C, strain ROT2, active compounds read low 1.01 | locus YBR231C, strain swc5, active compounds read low 1.01 | locus YBR279W, strain paf1, active compounds read low 0.981 | locus YCL011C, strain gbp2, active compounds read low 0.969 | locus YCL016C, strain dcc1, active compounds read low 0.959 | locus YCL029C, strain bik1, active compounds read low 0.985 | locus YCL061C, strain MRC1, active compounds read low 0.984 | locus YCL069W, strain vba3, active compounds read low 0.967 | locus YCR088W, strain abp1, active compounds read low 0.981 | locus YDL005C, strain med2, active compounds read low 0.966 | locus YDL035C, strain GPR1, active compounds read low 1 | locus YDL040C, strain nat1, active compounds read low 0.969 | locus YDL074C, strain BRE1, active compounds read low 1.04 | locus YDL101C, strain DUN1, active compounds read low 0.994 | locus YDL134C, strain PPH21, active compounds read low 1.01 | locus YDL185W, strain tfp1, active compounds read low 0.98 | locus YDL192W, strain arf1, active compounds read low 0.985 | locus YDR001C, strain nth1, active compounds read low 0.963 | locus YDR069C, strain doa4, active compounds read low 0.958 | locus YDR101C, strain arx1, active compounds read low 0.999 | locus YDR137W, strain rgp1, active compounds read low 0.973 | locus YDR150W, strain NUM1, active compounds read low 0.979 | locus YDR159W, strain sac3, active compounds read low 0.96 | locus YDR162C, strain NBP2, active compounds read low 1 | locus YDR195W, strain ref2 0.935 | locus YDR297W, strain sur2, active compounds read low 0.974 | locus YDR318W, strain mcm21, active compounds read low 0.997 | locus YDR334W, strain swr1, active compounds read low 0.97 | locus YDR335W, strain msn5, active compounds read low 0.96 | locus YDR388W, active compounds read low 0.996 | locus YDR392W, strain spt3, active compounds read low 0.848 | locus YDR502C, strain sam2, active compounds read low 0.984 | locus YEL003W, strain gim4, active compounds read low 0.98 | locus YEL037C, strain rad23, active compounds read low 0.975 | locus YEL061C, strain CIN8 (second series), active compounds read low 0.972 | locus YEL061C, strain CIN8, active compounds read low 1 | locus YER015W, strain faa2, active compounds read low 0.982 | locus YER016W, strain bim1, active compounds read low 0.978 | locus YER110C, active compounds read low 0.992 | locus YER111C, strain swi4, active compounds read low 0.972 | locus YER155C, strain BEM2 (second series), active compounds read low 0.994 | locus YER155C, strain BEM2, active compounds read low 0.978 | locus YER167W, strain BCK2, active compounds read low 1.01 | locus YFR010W, strain ubp6, active compounds read low 0.974 | locus YGL078C, strain dbp3, active compounds read low 0.993 | locus YGL086W, strain mad1, active compounds read low 0.995 | locus YGL167C, strain pmr1, active compounds read low 0.941 | locus YGL173C, strain kem1, active compounds read low 0.99 | locus YGL227W, strain vid30, active compounds read low 0.982 | locus YGL240W, strain doc1, active compounds read low 0.999 | locus YGL248W, strain PDE1, active compounds read low 0.995 | locus YGL253W, strain hxk2, active compounds read low 0.987 | locus YGR078C, strain PAC10, active compounds read low 1.02 | locus YGR135W, strain pre9, active compounds read low 0.983 | locus YGR229C, strain SMI1, active compounds read low 1.02 | locus YGR252W, strain gcn5, active compounds read low 1.01 | locus YHR013C, strain ard1, active compounds read low 0.929 | locus YHR027C, strain rpn1, active compounds read low 0.97 | locus YHR030C, strain SLT2, active compounds read low 0.984 | locus YHR079C, strain IRE1 (second series), active compounds read low 0.997 | locus YHR094C, strain hxt1, active compounds read low 0.99 | locus YHR129C, strain ARP1, active compounds read low 1 | locus YHR142W, strain chs7, active compounds read low 0.943 | locus YHR200W, strain rpn10, active compounds read low 0.991 | locus YIL066C, strain RNR3, active compounds read low 0.995 | locus YIL073C, strain SPO22, active compounds read low 0.943 | locus YIL125W, strain kgd1, active compounds read low 0.999 | locus YIR030C, strain dcg1, active compounds read low 0.988 | locus YJL092W, strain hpr5, active compounds read low 0.98 | locus YJL095W, strain BCK1 (second series), active compounds read low 0.972 | locus YJL095W, strain BCK1, active compounds read low 1.03 | locus YJL115W, strain asf1, active compounds read low 0.972 | locus YJL129C, strain trk1, active compounds read low 0.966 | locus YJL134W, strain LCB3, active compounds read low 1.01 | locus YJL154C, strain vps35, active compounds read low 0.972 | locus YJL164C, strain tpk1, active compounds read low 0.941 | locus YJL166W, strain qcr8, active compounds read low 0.984 | locus YJL168C, strain set2, active compounds read low 1 | locus YJL187C, strain SWE1 (second series), active compounds read low 0.989
